Compound activity deposited in PubChem BioAssay by several laboratories.
GDH-TPI inh: GDH-TPI coupling enzyme inhibitors, primary screen, artefact control for M. tuberculosis FBA inhibitor project, biochemical, absorbance, full deck; 360,000 tested, 1.2% active; GDH-TPI coupled enzyme counterscreen, NADH absorbance; inhibition, % at 4.8 µM; AID 588335, 2011; in the data active = inhibition above about 30%;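 also: 0% = DMSO wells and 100% = wells lacking the enzyme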
Rv3671c inh: Rv3671c serine protease inhibitors, primary screen, biochemical, fluorescence polarization, M. tuberculosis H37Rv | 320,000 tested, 0.048% active | P9WHR9 | inhibition, % at 5.96 µM; in the data active = inhibition above about 38%;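 also: extracellular domain of Rv3671c used as enzyme; 0% = enzyme with DMSO and 100% = no enzyme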
UGM FP inh: M. tuberculosis UGM enzyme inhibitors, primary screen, biochemical, fluorescence polarization, single point | inhibition, % at 10 µM | purified UGM, fluorescence polarization probe displacement | 320,000 tested, 0.06% active | UDP-galactopyranose mutase (Mycobacterium tuberculosis (strain ATCC 25618 / H37Rv)), … | AID 504406, 2011; in the data active = inhibition above about 10%, passing the limit was not always enough
Mtb FBA inh: Mtb FBA enzyme inhibitors, primary screen, biochemical, fluorescence, strain H37Rv; Fructose-bisphosphate aldolase (Mycobacterium tuberculosis (strain ATCC 25618 / H37Rv)), …; purified M. tuberculosis FBA, fluorescence read-out; inhibition, % at 1 µM; 360,000 tested, 2.3% active; AID 588726, 2011; in the data active = inhibition above about 27%;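 also: 0% = vehicle and 100% = reference inhibitor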
Target sequence (P9WQA3 whole entry, looked up): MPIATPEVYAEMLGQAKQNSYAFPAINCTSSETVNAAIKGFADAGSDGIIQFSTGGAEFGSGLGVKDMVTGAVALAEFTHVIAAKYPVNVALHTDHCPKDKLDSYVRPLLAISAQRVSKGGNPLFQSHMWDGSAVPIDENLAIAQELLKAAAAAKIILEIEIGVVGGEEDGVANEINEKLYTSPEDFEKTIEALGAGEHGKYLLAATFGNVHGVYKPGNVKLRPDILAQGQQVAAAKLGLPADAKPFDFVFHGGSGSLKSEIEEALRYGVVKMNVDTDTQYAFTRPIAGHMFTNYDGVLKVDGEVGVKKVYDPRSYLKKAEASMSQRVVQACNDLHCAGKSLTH
Numbers without * were called inactive; . = not tested or not shown; + = active, no number. Sampled rows, rich in hits. Any-hit rate of the full collection: about 3.5%.

SMILES	GDH-TPI inh	Rv3671c inh	UGM FP inh	Mtb FBA inh
CCOC(=O)CSc1nc2ccccc2c(=O)n1Cc1ccco1	-2.5	-5.3	0.4	-1.1
COc1cccc(-n2c(N)c(C(=O)Nc3c(C)n(C)n(-c4ccccc4)c3=O)c3nc4ccccc4nc32)c1	36.5*	-2.9	-5.4	9.9
CN1C(=O)C(=Cc2ccccc2Oc2ccc(Cl)cc2)C(=O)N(C)C1=O	2.0	-2.7	-2.6	130.8*
O=C(/C=C/NCc1cccnc1)c1ccc(-c2ccccc2)cc1	36.0*	-13.1	0.2	5.1
O=C(N/N=C/c1ccc([N+](=O)[O-])cc1)c1cc(C2CC2)nc2ccccc12	33.3*	-1.8	-3.2	-4.7
Cc1cc(OCc2cn(CC(=O)c3ccc(O)cc3)nn2)ccc1[N+](=O)[O-]	40.6*	.	.	-0.4
CC12CCC(=O)N1C(C(=O)Nc1cc(S(=O)(=O)N3CCCCCC3)ccc1OCC(F)(F)F)CS2 (centres undefined)	6.2	-4.5	2.4	1.2
COc1cc(/C=C/C2=NNC(=O)CC2)cc(OC)c1OC	45.1*	3.3	0.8	7.9
c1ccc2c(c1)OCC(C1=NCCN1)O2 (centres undefined)	3.6	0.0	-1.1	1.5
COc1ccc(/C=C/C(=O)NC(=S)Nc2ccc(C(=O)O)cc2)cc1	50.0*	-11.4	0.6	-0.6
COc1ccc(Nc2ncc3c(n2)CC(c2ccccc2)CC3=O)cc1 (centres undefined)	30.9*	-7.3	-2.4	-0.3
O=C1C(Oc2ccccc2)C(c2ccc3c(c2)OCO3)N1CCc1ccc(F)cc1 (centres undefined)	33.3*	6.4	-0.4	2.4
CCn1c(CNC(=O)c2cccnc2)cc2ccccc21	1.6	0.0	-1.6	1.2
Cc1occc1-c1nnc(SCC(=O)Nc2nc3ccccc3s2)o1	5.6	-4.2	2.6	2.5
Cc1ccc(NC(=O)/C=C/c2ccco2)nc1	32.1*	3.0	-2.0	0.3
COCCN1C(=O)C(=O)/C(=C(/O)c2ccc(S(=O)(=O)N3CCOCC3)cc2)C1c1ccc(O)cc1 (centres undefined)	32.9*	7.4	2.9	-3.1
Cc1c(/C=N/NC(=O)CNc2ccccc2)c2ccccn2c1C(=O)c1ccc(Cl)cc1	19.6	-1.1	-1.0	4.2
Nc1ccc(-c2nc3c(Cl)c(N)ccc3[nH]2)cc1	38.4*	-5.0	0.8	+
CN(C(=O)C1CCCN(c2ncnc3c2nc2n3CCCCC2)C1)c1cccc(Cl)c1 (centres undefined)	9.6	-2.0	0.2	0.9
Cn1cnc(S(=O)(=O)N2CCCCC2c2cc(C(=O)Nc3ccc(F)c(Cl)c3)no2)c1 (centres undefined)	-7.3	.	.	-2.8
CCc1c(C)c(C#N)c2nc3ccccc3n2c1NCC1CCCO1 (centres undefined)	7.7	2.9	-0.2	6.0
COc1ccc(OC)c(C=NNC(=O)NN=Cc2cc(OC)ccc2OC)c1	27.4	.	.	11.0
CCCCN(CC)CCCNC(=O)c1cc2cc3ccc(OC)cc3nc2o1	36.5*	-1.2	-0.5	+
COc1ccc(C(=O)COC(=O)CN2C(=O)c3ccccc3C2=O)c(OC)c1	-6.5	0.3	0.6	2.8
COc1ccc(Cn2nnnc2C(c2cc3ccc(OC)cc3[nH]c2=O)N2CCCCCC2)cc1 (centres undefined)	34.0*	-7.1	1.6	9.7
SMILES	GDH-TPI inh	Rv3671c inh	UGM FP inh	Mtb FBA inh
Nc1nc(NCCCN2CCOCC2)nc(Nc2cccc(F)c2)c1[N+](=O)[O-]	51.0*	-0.4	0.2	-3.4
O=C1N/C(=C/c2ccco2)C(=O)N1Cc1ccccc1F	33.1*	10.2	-3.5	-0.4
O=c1nc2ccc(Cl)cn2c2ccc(S(=O)(=O)N3CCOCC3)cc12	15.7	-1.3	-0.2	176.3*
CN1OC[C@@H]2CN[C@H](c3cccc(-c4ccc(C#N)cc4)c3)C[C@@H]21	-14.2	.	.	3.1
N#Cc1nc(-c2ccc(F)cc2)oc1N1CCCCC1	18.1	4.7	1.3	178.2*
O=C(Nc1ccc(NC(=O)C2CC2)cc1)c1cccs1	4.1	-8.5	-1.2	2.1
CCCCC(=O)N1C(C)CCC1C (centres undefined)	1.3	.	.	-3.4
COCCCNC(=O)c1c(N)n(-c2ccccc2)c2nc3ccccc3nc12	12.6	-13.6	4.2	+
CC(=O)Cc1nsc(NC(=O)c2ccc(-c3ccc(Cl)cc3Cl)o2)n1	-0.6	8.7	1.1	2.1
N#Cc1c(N)n(CCc2ccc(F)cc2)c2nc3ccccc3nc12	-2.5	-8.0	2.3	151.3*
O=S(=O)(Nc1ccc(-c2nc3cccnc3s2)cc1)c1ccccc1F	62.5*	-8.9	2.3	+
N#Cc1nc2ccccc2n1OCc1ccccc1	1.8	.	.	1.3
COc1ccc(C(O)P(=O)(OCC(C)C)c2ccc(N(C)C)cc2)c(OC)c1 (centres undefined)	3.3	6.5	3.7	2.3
COc1cc(-c2ccc3oc(-c4ccsc4)cc(=O)c3c2)cc(OC)c1OC	19.6	-20.2	0.6	-1.9
CC1Cc2ccccc2N1Cc1cccc([N+](=O)[O-])c1 (centres undefined)	-2.3	-2.7	4.1	2.7
CCOC(=O)Cn1cc(/C=N/NC(=O)c2ccc(C#N)cc2F)c2ccccc21	33.8*	3.5	2.3	-0.8
COc1ccc(C(=O)/C=C/c2ccc(O)cc2)cc1	31.4*	-10.6	3.6	-1.9
C=CCOc1ccc(/C=N/NC(=O)c2cc3c(OC)cc(OC)cc3[nH]2)cc1	31.7*	-15.0	-1.1	9.0
CC[C@@]1(O)C(=O)OCc2c1cc1n(c2=O)Cc2cc3c(CN(C)C)c(O)ccc3nc2-1	34.3*	6.3	33.5*	7.7
CC1(C)C2CCC(C2)C1(C)NC(=O)CNCC1CCCCC1 (centres undefined)	-7.6	-0.5	1.2	1.7
COc1ccccc1CNC(=O)CN1C(=O)NC(c2ccccc2)(c2ccccc2)C1=O	5.3	-2.6	1.7	-0.4
NC(=O)c1ccc(N=Cc2c(O)n(Cc3ccco3)c(=O)[nH]c2=O)cc1	36.1*	-5.8	2.6	-0.6
Cc1ccc(NC(=O)c2cc(-c3cc(C)c(C)cc3O)n[nH]2)cc1C	0.7	-4.2	1.8	0.4
COc1cc(C=C2C(=O)c3ccccc3C2=O)cc(OC)c1OC	0.9	-4.3	6.2	-5.4
Cc1nc(N)ncc1-c1ccc2c(c1)OCO2	6.4	-9.6	2.1	2.0
N=c1c(C(=O)NCc2ccc3c(c2)OCO3)cc2c(=O)n3ccccc3nc2n1CC1CCCO1 (centres undefined)	4.3	11.3	-0.9	16.2
C[C@@H]1CCCCO[C@H](CN(C)Cc2ccc(C(=O)O)cc2)[C@H](C)CN([C@@H](C)CO)C(=O)c2cc(NC(=O)Nc3ccc(C(F)(F)F)cc3)ccc2O1	6.2	.	.	5.5
